From PubChem BioAssay (NCI)
Compounds without any hit were thinned out: in the full panel of roughly 83,000, 20% have a hit.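 Growth was measured after 48 h exposure to one concentration of compound in 96-well plates. Values under 10 count as active.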 Activity calls are given as the source filed them.

Tests used:
Experiment in all cases: NCI-60 one-dose screen, 48 h (100 = growth as untreated, 0 = no growth, -100 = all killed)
Settings in all cases: 10 µM unless noted
NCI-H23 lung = tested on: NCI-H23 lung
NCI-H226 lung = tested on: NCI-H226 lung
NCI-H322M lung = tested on: NCI-H322M lung
HOP-62 NSCLC = tested on: HOP-62 NSCLC
NCI-H460 lung = tested on: NCI-H460 lung
HOP-92 NSCLC = tested on: HOP-92 NSCLC
NCI-H522 lung = tested on: NCI-H522 lung
A549/ATCC NSCLC = tested on: A549/ATCC NSCLC
786-0 renal = tested on: 786-0 renal
COLO 205 colon = tested on: COLO 205 colon

Measured: growth

COc1ccc(-c2nc3sccn3c2-c2ccnc(NCCCNS(=O)(=O)c3ccc(C)cc3)n2)cc1
inactive: NCI-H23 lung 26.6% | NCI-H226 lung 13.7% | NCI-H322M lung 65% | HOP-62 NSCLC 86.5% | NCI-H460 lung 40% | HOP-92 NSCLC 67.5% | NCI-H522 lung 21.4% | A549/ATCC NSCLC 38.8% | 786-0 renal 43.6% | COLO 205 colon 11.5%

CCN1C(=O)N(CC)C2Nn3c(s/c(=C\c4cccc(F)c4)c3=O)=NC21 (stereo not given)
inactive: NCI-H23 lung 62.7% | NCI-H226 lung 96.1% | NCI-H322M lung 96.6% | HOP-62 NSCLC 68.1% | NCI-H460 lung 53.9% | HOP-92 NSCLC 49.1% | NCI-H522 lung 64.4% | A549/ATCC NSCLC 72.5% | 786-0 renal 77.5% | COLO 205 colon 70.7%

COc1cc(/C=C2\CCCC3=C2N=C2SC(C)=NN2C3c2cc(OC)c(OC)c(OC)c2)cc(OC)c1OC (stereo not given)
active: HOP-62 NSCLC -0.72% | NCI-H460 lung -13.9%
inactive: NCI-H23 lung 23.2% | NCI-H226 lung 27.7% | NCI-H322M lung 28.5% | HOP-92 NSCLC 91.9% | NCI-H522 lung 81% | A549/ATCC NSCLC 39.9% | 786-0 renal 34.5% | COLO 205 colon 19.2%

CC[C@H](C)[C@@H]1NC(=O)[C@H]([C@@H](C)O)NC(=O)C(Cc2ccccc2)NC(=O)[C@@H]2CCCN2C(=O)C(C(C)C)NC(=O)C(Cc2ccccc2)NC(=O)CNC(=O)[C@@H]2CCCN2C1=O (stereo not given in full)
active: HOP-92 NSCLC -18.4%
inactive: NCI-H23 lung 82.5% | NCI-H226 lung 65.8% | NCI-H322M lung 85.3% | HOP-62 NSCLC 76% | NCI-H460 lung 55.7% | NCI-H522 lung 55.5% | A549/ATCC NSCLC 56.6% | 786-0 renal 39.9% | COLO 205 colon 79.7%

Cc1cnc(NC(=O)C(Cc2ccccc2)NC(=O)c2ccccc2)s1 (stereo not given)
inactive: NCI-H23 lung 86% | NCI-H226 lung 70.2% | NCI-H322M lung 105% | HOP-62 NSCLC 84.1% | NCI-H460 lung 74.3% | HOP-92 NSCLC 19.1% | NCI-H522 lung 63.9% | A549/ATCC NSCLC 90.7% | 786-0 renal 96.9% | COLO 205 colon 91.9%

O=C(O)c1cn(C2CC2)c2cc(N3CCN(S(=O)(=O)c4ccc(Cl)c(Cl)c4)CC3)c(F)cc2c1=O
inactive: NCI-H226 lung 41.4% | NCI-H322M lung 21.3% | HOP-62 NSCLC 15.2% | HOP-92 NSCLC 12.2% | 786-0 renal 27.8%
active: NCI-H23 lung 1.76% | NCI-H460 lung 5.77% | NCI-H522 lung -21.4% | A549/ATCC NSCLC 6.02% | COLO 205 colon -68.4%

CCOC(=O)[C@H](CSSc1ncnc2cc[nH]c12)NC(=O)[C@@H](C)c1ccc2cc(OC)ccc2c1
inactive: NCI-H23 lung 19.9% | NCI-H226 lung 39.9% | NCI-H322M lung 10.7% | HOP-62 NSCLC 23.2% | NCI-H460 lung 32.7% | HOP-92 NSCLC 46% | NCI-H522 lung 11.3% | A549/ATCC NSCLC 59.9% | 786-0 renal 25.5%
active: COLO 205 colon 3.67%

COc1ccc(S(=O)(=O)N2CCN(c3cc4c(cc3F)c(=O)c(C(=O)O)cn4C3CC3)CC2)c(OC)c1
inactive: NCI-H23 lung 97% | NCI-H226 lung 89% | NCI-H322M lung 91.6% | HOP-62 NSCLC 86.6% | NCI-H460 lung 99% | HOP-92 NSCLC 90.2% | NCI-H522 lung 91.4% | A549/ATCC NSCLC 93.6% | 786-0 renal 91.5% | COLO 205 colon 105%

COc1ccc(/C=N/NC(=O)Cn2c(Cc3cccc4ccccc34)nc3ccccc32)cc1
inactive: NCI-H23 lung 90.3% | NCI-H226 lung 92.7% | NCI-H322M lung 84.5% | HOP-62 NSCLC 89.3% | NCI-H460 lung 106% | HOP-92 NSCLC 101% | NCI-H522 lung 77.7% | A549/ATCC NSCLC 95% | 786-0 renal 102% | COLO 205 colon 106%

Cn1cc(C=O)c2ccccc21
inactive: NCI-H23 lung 96.4% | NCI-H226 lung 95.2% | NCI-H322M lung 97.8% | HOP-62 NSCLC 95.9% | NCI-H460 lung 104% | HOP-92 NSCLC 87.6% | NCI-H522 lung 98.3% | A549/ATCC NSCLC 104% | 786-0 renal 99.2% | COLO 205 colon 104%

O=C(Nc1cc(C(F)(F)F)cc(C(F)(F)F)c1)Nc1ccc(OCc2nnc(-c3ccc(Cl)cc3)o2)c(F)c1
inactive: NCI-H322M lung 19.3% | HOP-62 NSCLC 10.3% | A549/ATCC NSCLC 10.5% | 786-0 renal 15.1%
active: NCI-H23 lung -5.96% | NCI-H226 lung 6.03% | NCI-H460 lung 6.63% | HOP-92 NSCLC -11.9% | NCI-H522 lung -22.8% | COLO 205 colon -84.7%

O=C(Nc1ccc(F)cc1)c1cc([N+](=O)[O-])ccc1O
inactive: NCI-H23 lung 50.1% | NCI-H226 lung 88.3% | NCI-H322M lung 64.3% | HOP-62 NSCLC 65.2% | NCI-H460 lung 64.2% | HOP-92 NSCLC 15.7% | NCI-H522 lung 15.3% | A549/ATCC NSCLC 68.1% | 786-0 renal 80.2% | COLO 205 colon 81.5%

CCNc1nc(N2CC(=O)Nc3cc(OC)ccc32)c2ccccc2n1
active: NCI-H23 lung 3.23% | NCI-H460 lung -5.18% | HOP-92 NSCLC -2.59% | NCI-H522 lung -8.1% | COLO 205 colon -48.4%
inactive: NCI-H226 lung 50.3% | NCI-H322M lung 36.6% | HOP-62 NSCLC 25.5% | A549/ATCC NSCLC 20.4% | 786-0 renal 12%

Clc1nc(Cl)c2ncn(C/C=C/Cn3cnc4c(Cl)nc(Cl)nc43)c2n1
active: HOP-92 NSCLC -13.3%
inactive: NCI-H23 lung 94.7% | NCI-H226 lung 94.2% | NCI-H322M lung 94.6% | HOP-62 NSCLC 94.3% | NCI-H460 lung 84.5% | NCI-H522 lung 27.7% | A549/ATCC NSCLC 71.6% | 786-0 renal 93.2% | COLO 205 colon 63.3%

CC(=O)N1Cc2ccccc2C(C)Cc2cc(Cl)ccc21 (stereo not given)
inactive: NCI-H23 lung 106% | NCI-H226 lung 117% | NCI-H322M lung 97.9% | HOP-62 NSCLC 102% | NCI-H460 lung 105% | HOP-92 NSCLC 99.3% | NCI-H522 lung 95.8% | A549/ATCC NSCLC 96.5% | 786-0 renal 95.9% | COLO 205 colon 117%

O=C(Nc1cccc(Cl)c1)c1cc([N+](=O)[O-])ccc1O
active: HOP-92 NSCLC 8.95% | NCI-H522 lung -2.45%
inactive: NCI-H23 lung 25.8% | NCI-H226 lung 68.2% | NCI-H322M lung 43.9% | HOP-62 NSCLC 44.2% | NCI-H460 lung 54% | A549/ATCC NSCLC 66.9% | 786-0 renal 63.8% | COLO 205 colon 76.7%

O=C(CNc1ccc(Cl)cc1)Nc1ccc(-c2nc3ccccc3s2)cc1
inactive: NCI-H23 lung 39.1% | NCI-H226 lung 58.1% | NCI-H322M lung 80.3% | HOP-62 NSCLC 116% | NCI-H460 lung 87.1% | HOP-92 NSCLC 97.8% | A549/ATCC NSCLC 89% | 786-0 renal 27% | COLO 205 colon 47%
active: NCI-H522 lung -94.5%

COc1ccc2c(c1)C(C)Cc1c(N(C)C)ncnc1N2C (stereo not given)
active: NCI-H522 lung -0.111%
inactive: NCI-H23 lung 52.7% | NCI-H226 lung 81.6% | NCI-H322M lung 53.9% | HOP-62 NSCLC 35.5% | NCI-H460 lung 16.1% | HOP-92 NSCLC 50.5% | A549/ATCC NSCLC 50.5% | 786-0 renal 33% | COLO 205 colon 15.8%

COc1ccc(/C=C/C(=O)OCC(=O)NNC(=O)c2ccccc2)cc1OC
inactive: NCI-H23 lung 106% | NCI-H226 lung 103% | NCI-H322M lung 117% | HOP-62 NSCLC 84.1% | NCI-H460 lung 110% | HOP-92 NSCLC 79.3% | NCI-H522 lung 104% | A549/ATCC NSCLC 99.2% | 786-0 renal 99.8% | COLO 205 colon 118%

O=C(Nc1ccc(I)cc1)c1cc([N+](=O)[O-])ccc1O
inactive: NCI-H226 lung 45.9% | NCI-H322M lung 29.7% | HOP-62 NSCLC 23.8% | NCI-H460 lung 33.7% | A549/ATCC NSCLC 44.1% | 786-0 renal 39.6% | COLO 205 colon 37.1%
active: NCI-H23 lung 8.5% | HOP-92 NSCLC -6.55% | NCI-H522 lung -1.54%

COC(=O)CCCCN=Cc1c(O)c(O)c(C(C)C)c2cc(C)c(-c3c(C)cc4c(C(C)C)c(O)c(O)c(C=NCCCCC(=O)OC)c4c3O)c(O)c12
inactive: NCI-H23 lung 15.6% | NCI-H226 lung 41.4% | NCI-H322M lung 25.4% | HOP-62 NSCLC 27.3% | A549/ATCC NSCLC 21% | 786-0 renal 21.7% | COLO 205 colon 10.2%
active: NCI-H460 lung 5.03% | HOP-92 NSCLC -10.1% | NCI-H522 lung -0.222%

CCCCNC(=O)NS(=O)(=O)c1ccc(N2N=C(c3ccc(C)cc3C)CC2c2ccc(OC)cc2)cc1 (stereo not given)
inactive: NCI-H23 lung 65.4% | NCI-H226 lung 86.7% | NCI-H322M lung 90.6% | HOP-62 NSCLC 92% | NCI-H460 lung 48.3% | HOP-92 NSCLC 75.1% | NCI-H522 lung 54.4% | A549/ATCC NSCLC 38.4% | 786-0 renal 61.3% | COLO 205 colon 93.5%

O=C(Nc1ccc(I)cc1)c1cccc([N+](=O)[O-])c1O
inactive: NCI-H226 lung 20.5% | NCI-H322M lung 20.9% | HOP-62 NSCLC 23.5% | NCI-H460 lung 17.5% | A549/ATCC NSCLC 14.5% | 786-0 renal 16.6%
active: NCI-H23 lung -6.76% | HOP-92 NSCLC -4.99% | NCI-H522 lung 1.75% | COLO 205 colon 7.78%

CCn1cc(C(=O)O)c(=O)c2cc(F)c(N3CCN(S(=O)(=O)c4cccc5ccccc45)CC3)cc21
active: NCI-H23 lung 0.0593% | NCI-H322M lung -14.5% | NCI-H460 lung 8.04% | HOP-92 NSCLC -8.49% | NCI-H522 lung -33.9% | A549/ATCC NSCLC 3.78% | COLO 205 colon -87.6%
inactive: NCI-H226 lung 21.9% | HOP-62 NSCLC 15.1% | 786-0 renal 24.3%
